Test results reported in PubChem BioAssay (EPA / NIEHS).
Active and inactive are the calls of the source. The calls were made as follows: active = hit-call score of the fitted dose curve at least 0.9, where 1 is the maximum; inactive = score below 0.9.

Read-out: Matrix Metallopeptidase 1 (MMP1), MMP1 (gene 4312)
Assay: BSK_hDFCGF_MMP1: BioMAP Diversity Plus: hDFCGF Assay for Matrix Metallopeptidase 1 (MMP1) Biomarker Activity (AID 2283064)
Settings: primary human foreskin fibroblasts; actives raise or lower the signal
Method: BSK_hDFCGF is a cell-based, multiplexed-readout assay that uses foreskin fibroblast, a human skin primary cell, with measurements taken at 24 hours after chemical dosing in a 96-well plate.BSK_hDFCGF_MMP1 is an assay component measured in the BSK_hDFCGF assay. It measures MMP-1 antibody related to regulation of gene expression using ELISA technology.Data from the assay component BSK_hDFCGF_MMP1 was analyzed into 1 assay endpoint. This assay endpoint, BSK_hDFCGF_MMP1, was analyzed with bidirectional fitting relative to DMSO as the negative control and baseline of activity. Using a type of binding reporter, gain or loss-of-signal activity can be used to understand changes in the signaling as they relate to the gene MMP1. Furthermore, this assay endpoint can be referred to as a primary readout, because this assay has produced multiple assay endpoints where this one serves a signaling function. To generalize the intended target to other relatable targets, this assay endpoint is annotated to the protease intended target family, where the subfamily is matrix metalloproteinase.
The levels of cell surface (or secreted, indicated by the prefix "s") biomarker endpoints were measured by ELISA. Overt cytotoxicity to cells in confluent adherent cultures (all systems other than the BT system) was assessed by measuring total protein levels using sulforhodamine B (SRB) staining in parallel cultures at the time of biomarker measurements, indicated as SRB endpoints. For proliferation assays for adherent cell types, individual cell types are cultured at sub-confluence and relative cell numbers quantified by SRB staining at time points optimized for each system (48 h: 3C and CASM3C systems; 72 h: BT and HDF3CGF systems; 96 h: SAg system). SRB was performed by staining cells with 0.1% SRB after fixation with 10% TCA and reading wells at 560 nm.Viability and proliferation of PBMC (T cells) was quantified by Alamar Blue reduction for the SAg and BT systems. For PBMC viability (referred to as PBMC Cytotoxicity within the assay endpoint names), cells were plated (75,000/well in a 96-well plate) and then chemical samples added for 1 h before addition of activators, SEB and TSST-1 (20 ng/mL final concentration each). Cells were incubated for 90 h. Then, Alamar Blue (20 uL/well) (Invitrogen, Cat DAL1100) was added for 6 h, and the plates were read with a fluorescence microplate reader at 546/580 nm (excitation/emission). For PBMC proliferation, cells were plated and activated as above but incubated for only 16 h prior to addition of Alamar Blue. Plates were read after 6 h.

SMILES	AC50	outcome
Nc1c(Cl)cc([N+](=O)[O-])cc1Cl	4.71 µM (active)	–
CSC1=N[C@@](C)(c2ccccc2)C(=O)N1Nc1ccccc1	–	inactive
CNc1cnn(-c2cccc(C(F)(F)F)c2)c(=O)c1Cl	–	inactive
C[Si](Cn1cncn1)(c1ccc(F)cc1)c1ccc(F)cc1	–	inactive
CNC(=O)Oc1cccc2c1OC(C)(C)O2	–	inactive
C=C(C)[C@H]1Cc2c(ccc3c2O[C@@H]2COc4cc(OC)c(OC)cc4[C@@H]2C3=O)O1	–	inactive
CCOC(=O)CC(SP(=O)(OC)OC)C(=O)OCC (stereo not given)	–	inactive
COc1ccc(C(=CC(=O)N2CCOCC2)c2ccc(Cl)cc2)cc1OC	–	inactive
CCCOc1nn(C(=O)NS(=O)(=O)c2ccccc2C(=O)OC)c(=O)n1C	–	inactive
C#CCC1=C(C)C(OC(=O)C2C(C=C(C)C)C2(C)C)CC1=O (stereo not given)	31.6 µM (active)	–
CCCSP(=O)(OCC)Oc1ccc(Br)cc1Cl (stereo not given)	–	inactive
N#CSCSC#N	3.17 µM (active)	–
CON=C(C(=O)OC)c1ccccc1CON=C(C)c1cccc(C(F)(F)F)c1	2.74 µM (active)	–
CCNc1nc(Cl)nc(NC(C)(C)C#N)n1	–	inactive
CCCCSP(=O)(SCCCC)SCCCC	–	inactive
CN(C)[C@@H]1C(=O)C(C(N)=O)=C(O)[C@@]2(O)C(=O)C3=C(O)c4c(O)cccc4[C@@](C)(O)[C@H]3[C@H](O)[C@@H]12	–	inactive
CCOP(=S)(Oc1cnc(C(C)(C)C)nc1)OC(C)C (stereo not given)	–	inactive
CNC(=O)ON=C(C)SC	–	inactive
CCCCOC(=O)[C@@H](C)Oc1ccc(Oc2ccc(C#N)cc2F)cc1	–	inactive
Cc1ccn2nc(S(=O)(=O)Nc3c(F)cccc3F)nc2n1	–	inactive

SMILES	AC50	outcome
CCC(=NOC/C=C/Cl)C1=C(O)CC(C2CCOCC2)CC1=O (stereo not given)	–	inactive
COP(=O)(OC)C(O)C(Cl)(Cl)Cl (stereo not given)	–	inactive
CC[C@H](C)[C@H]1O[C@]2(C=C[C@@H]1C)C[C@@H]1C[C@@H](C/C=C(\C)[C@@H](O[C@H]3C[C@H](OC)[C@@H](O[C@H]4C[C@H](OC)[C@@H](NC)[C@H](C)O4)[C@H](C)O3)[C@@H](C)/C=C/C=C3\CO[C@@H]4[C@H](O)C(C)=C[C@@H](C(=O)O1)[C@]34O)O2	6.78 µM (active)	–
CC(Oc1cccc(Cl)c1)C(=O)O (stereo not given)	–	inactive
CC(C)N(C(=O)SCC(Cl)=C(Cl)Cl)C(C)C	31.4 µM (active)	–
CCOP(=S)(OCC)Oc1cc(C)nc(C(C)C)n1	–	inactive
CCOP(=S)(OCC)Oc1ccc2c(C)c(Cl)c(=O)oc2c1	5.06 µM (active)	–
CCOP(=O)(NC(C)C)Oc1ccc(SC)c(C)c1 (stereo not given)	–	inactive
CCOP(=O)(OCC)Oc1cc(C)nc(C(C)C)n1	20 µM (active)	–
CC(=NC#N)N(C)Cc1ccc(Cl)nc1	–	inactive
COP(=O)(OC)SCn1c(=O)oc2cc(Cl)cnc21	30.6 µM (active)	–
CCC(=O)Nc1ccc(Cl)c(Cl)c1	–	inactive
CCc1cnc(C2=NC(C)(C(C)C)C(=O)N2)c(C(=O)O)c1 (stereo not given)	–	inactive
Cc1cc(C2CC2)nc(Nc2ccccc2)n1	–	inactive
CCOP(=O)(SC(C)CC)N1CCSC1=O (stereo not given)	–	inactive
CC(C)=CC1C(C(=O)OCN2C(=O)C3=C(CCCC3)C2=O)C1(C)C (stereo not given)	–	inactive
Cc1nn(-c2cc(NS(C)(=O)=O)c(Cl)cc2Cl)c(=O)n1C(F)F	–	inactive
CC(C1CC1)C(O)(Cn1cncn1)c1ccc(Cl)cc1 (stereo not given)	–	inactive
S=C1NCCN1	–	inactive
CCCCN(CC)c1c([N+](=O)[O-])cc(C(F)(F)F)cc1[N+](=O)[O-]	4.66 µM (active)	–
